Results taken from PubChem BioAssay (NCI).
Several values for one entry are separate records, joined by “and”; a condition that tells them apart may be missing. Equal values may be shown once. The panel holds about 83,000 compounds, 20% with a hit somewhere; the sample as a whole holds those more often.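 Single-concentration screen, 48 h exposure, 96-well plates. Endpoint: percent growth. Below 10 = active.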 Activity calls are given as the source filed them.

How the values were obtained:
Assay in all cases: NCI-60 one-dose screen, 48 h (100 = growth as untreated, 0 = no growth, -100 = all killed)
HCT-15 colon = tested on: HCT-15 colon
HT29 colon = tested on: HT29 colon
SNB-75 CNS = tested on: SNB-75 CNS
U251 CNS = tested on: U251 CNS
PC-3 prostate = tested on: PC-3 prostate
SK-MEL-5 melanoma = tested on: SK-MEL-5 melanoma
UACC-62 melanoma = tested on: UACC-62 melanoma
LOX IMVI melanoma = tested on: LOX IMVI melanoma
SK-MEL-28 melanoma = tested on: SK-MEL-28 melanoma
SK-MEL-2 melanoma = tested on: SK-MEL-2 melanoma
SN12C renal = tested on: SN12C renal
UO-31 renal = tested on: UO-31 renal
TK-10 renal = tested on: TK-10 renal
CAKI-1 renal = tested on: CAKI-1 renal
A498 renal = tested on: A498 renal
CCRF-CEM leukemia = tested on: CCRF-CEM leukemia
MOLT-4 leukemia = tested on: MOLT-4 leukemia
SNB-19 CNS = tested on: SNB-19 CNS
EKVX NSCLC = tested on: EKVX NSCLC
ACHN renal = tested on: ACHN renal

Measured: growth

Cc1[nH]c(-c2nc3ccccc3[nH]2)c(C)c1C(=O)NC(C)C1CCCCC1 (stereo unspecified)
active: HCT-15 colon; 100 µM -80.6% | HT29 colon; 100 µM -38.4% | SNB-75 CNS; 100 µM -98.9% | U251 CNS; 100 µM -64.5% | PC-3 prostate; 100 µM -58.3% | SK-MEL-5 melanoma; 100 µM -99.6% | UACC-62 melanoma; 100 µM -96.5% | SK-MEL-28 melanoma; 100 µM -94.9% | SK-MEL-2 melanoma; 100 µM -81.6% | SN12C renal; 100 µM -89.7% | UO-31 renal; 100 µM -97.8% | TK-10 renal; 100 µM -91% | CAKI-1 renal; 100 µM -97.2% | A498 renal; 10 µM unless noted -93.3% [100 µM] | CCRF-CEM leukemia; 100 µM -72.7% | MOLT-4 leukemia; 100 µM -51.3%
inactive: HCT-15 colon; 10 µM 69% | HT29 colon; 10 µM 94.8% | SNB-75 CNS; 10 µM 79.6% | U251 CNS; 10 µM 96.7% | PC-3 prostate; 10 µM 78.5% | SK-MEL-5 melanoma; 10 µM 80.2% | UACC-62 melanoma; 10 µM 78.1% | LOX IMVI melanoma; 10 µM unless noted 84.7% | SK-MEL-28 melanoma; 10 µM 89.2% | SK-MEL-2 melanoma; 10 µM 87.2% | SN12C renal; 10 µM 86.1% | UO-31 renal; 10 µM 89% | TK-10 renal; 10 µM 103% | CAKI-1 renal; 10 µM 85.8% | CCRF-CEM leukemia; 10 µM 81.3% | MOLT-4 leukemia; 10 µM 72.4%

Cc1cc(=O)[nH]c(O)c1C#N
inactive: HCT-15 colon; 10 µM unless noted 98% and 107% | HT29 colon; 10 µM unless noted 109% and 116% | SNB-75 CNS; 10 µM unless noted 72.5% and 96.7% | SNB-19 CNS; 10 µM unless noted 98.4% and 94.7% | U251 CNS; 10 µM unless noted 101% and 98.2% | PC-3 prostate; 10 µM unless noted 114% and 102% | SK-MEL-5 melanoma; 10 µM unless noted 100% and 106% | UACC-62 melanoma; 10 µM unless noted 97.7% and 96.5% | LOX IMVI melanoma; 10 µM unless noted 98.5% and 97.1% | SK-MEL-28 melanoma; 10 µM unless noted 98.2% and 157% | SK-MEL-2 melanoma; 10 µM unless noted 108% | EKVX NSCLC; 10 µM unless noted 99.6% and 99.9% | SN12C renal; 10 µM unless noted 102% and 93.7% | UO-31 renal; 10 µM unless noted 87.3% and 105% | TK-10 renal; 10 µM unless noted 103% and 92.9% | ACHN renal; 10 µM unless noted 101% and 95.7% | CAKI-1 renal; 10 µM unless noted 90.3% and 60.5% | A498 renal; 10 µM unless noted 114% and 111% | CCRF-CEM leukemia; 10 µM unless noted 113% and 90.3% | MOLT-4 leukemia; 10 µM unless noted 106% and 101%

CC(C)(C)c1cc(NC(=O)Cc2ccc(-c3cnc4cc(-c5cnn(CCN6CCOCC6)c5)ccc4n3)cc2)no1
inactive: HT29 colon; 10 µM 25.9% | HT29 colon; 30 µM 31.2% | SNB-19 CNS; 10 µM 42.4% | SNB-19 CNS; 30 µM 44% | U251 CNS; 10 µM 22.1% | U251 CNS; 30 µM 33.4% | PC-3 prostate; 10 µM 24.7% | PC-3 prostate; 30 µM 23.9% | UACC-62 melanoma; 10 µM 16.3% | UACC-62 melanoma; 30 µM 19.6% | LOX IMVI melanoma; 10 µM 17.7% | SK-MEL-28 melanoma; 10 µM 29.4% | SK-MEL-28 melanoma; 30 µM 30.3% | SK-MEL-2 melanoma; 30 µM 29.7% | EKVX NSCLC; 10 µM 26.9% | EKVX NSCLC; 30 µM 19.1% | TK-10 renal; 10 µM 34.9% | TK-10 renal; 30 µM 40.8% | CCRF-CEM leukemia; 10 µM 15.5% | CCRF-CEM leukemia; 30 µM 10.4% | MOLT-4 leukemia; 10 µM 13.8% | MOLT-4 leukemia; 30 µM 10.8%
active: HCT-15 colon; 10 µM 9.24% | HCT-15 colon; 30 µM 7.76% | SNB-75 CNS; 10 µM -0.488% | SNB-75 CNS; 30 µM -1.06% | SK-MEL-5 melanoma; 10 µM unless noted 9.52% | LOX IMVI melanoma; 30 µM 8.41% | SK-MEL-2 melanoma; 10 µM -8.73% | SN12C renal; 10 µM 7.01% | SN12C renal; 30 µM 6.88% | UO-31 renal; 10 µM 1.27% | UO-31 renal; 30 µM 3.63% | ACHN renal; 10 µM 5.88% | ACHN renal; 30 µM 8.72% | CAKI-1 renal; 10 µM 1.21% | CAKI-1 renal; 30 µM 3.67% | A498 renal; 10 µM -26.9% | A498 renal; 30 µM -14.9%
